From PubChem BioAssay (EPA / NIEHS) come the findings set out here.

For orientation: AC50 means the concentration at which the activity in the assay is half-maximal.

Active and inactive are the calls of the source. How the source made its calls: active means hit-call score of the fitted dose curve at least 0.9, where 1 is the maximum; inactive means score below 0.9.

Chain of Hypoxia-inducible factor 1-alpha (Homo sapiens) (Q16665 whole entry, looked up): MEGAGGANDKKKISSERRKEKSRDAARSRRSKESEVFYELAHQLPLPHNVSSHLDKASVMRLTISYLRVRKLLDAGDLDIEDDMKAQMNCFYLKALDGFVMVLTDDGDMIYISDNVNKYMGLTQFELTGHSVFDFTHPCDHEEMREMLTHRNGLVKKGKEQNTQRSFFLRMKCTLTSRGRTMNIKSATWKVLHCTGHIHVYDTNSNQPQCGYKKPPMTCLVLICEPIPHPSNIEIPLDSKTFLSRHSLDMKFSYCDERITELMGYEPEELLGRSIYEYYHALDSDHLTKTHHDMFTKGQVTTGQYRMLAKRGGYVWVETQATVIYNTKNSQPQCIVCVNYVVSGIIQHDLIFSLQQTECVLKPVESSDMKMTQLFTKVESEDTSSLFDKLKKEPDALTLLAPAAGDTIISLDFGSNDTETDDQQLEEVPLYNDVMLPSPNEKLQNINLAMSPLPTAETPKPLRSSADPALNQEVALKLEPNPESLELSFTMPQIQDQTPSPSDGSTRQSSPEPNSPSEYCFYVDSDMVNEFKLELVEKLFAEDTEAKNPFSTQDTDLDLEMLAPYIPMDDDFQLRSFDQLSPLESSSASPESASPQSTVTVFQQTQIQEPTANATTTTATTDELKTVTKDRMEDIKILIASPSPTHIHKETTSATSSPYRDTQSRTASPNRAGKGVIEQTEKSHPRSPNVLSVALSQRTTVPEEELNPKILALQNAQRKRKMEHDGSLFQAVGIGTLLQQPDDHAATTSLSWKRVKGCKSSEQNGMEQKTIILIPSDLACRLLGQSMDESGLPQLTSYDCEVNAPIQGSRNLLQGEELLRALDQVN
Chain of Hepatocyte nuclear factor 6 (Homo sapiens) (Q9UBC0 whole entry, looked up, the tested form may be a part): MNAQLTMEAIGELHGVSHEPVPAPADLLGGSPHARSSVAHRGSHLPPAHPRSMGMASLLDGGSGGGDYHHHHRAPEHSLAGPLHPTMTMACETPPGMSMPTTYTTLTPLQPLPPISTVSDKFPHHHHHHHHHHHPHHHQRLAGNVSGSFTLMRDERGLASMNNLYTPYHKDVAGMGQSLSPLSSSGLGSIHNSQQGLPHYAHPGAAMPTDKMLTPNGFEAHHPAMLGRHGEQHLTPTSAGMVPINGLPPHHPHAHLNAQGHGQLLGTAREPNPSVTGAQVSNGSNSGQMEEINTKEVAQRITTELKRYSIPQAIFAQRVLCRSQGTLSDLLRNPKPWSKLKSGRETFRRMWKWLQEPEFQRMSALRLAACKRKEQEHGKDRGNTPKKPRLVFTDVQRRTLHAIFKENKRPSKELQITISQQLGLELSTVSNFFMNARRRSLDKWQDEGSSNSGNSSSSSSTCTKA

Tested on in the first assay: not listed separately
As to the kind of experiment: ATG_M_06_CIS: Attagene CIS-FACTORIAL HepG2 Assay for M06 Transcription Factor (Internal Marker) (AID 2282950). As to conditions: HepG2 Attagene CIS-FACTORIAL M06 internal marker reporter; actives raise or lower the signal. In short, it runs like this:
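Terse: HepG2, transient MRTU transfection (FuGene 6), 24 h dosing; total RNA, oligo(dT) RT, PCR, FAM label, HpaI cut, capillary electrophoresis; bidirectional fit vs DMSO baseline; background-control endpoint.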
`ClC(Cl)(Cl)c1ccccc1`: the molecule was called inactive.

`CCOP(=S)(Oc1ccc([N+](=O)[O-])cc1)c1ccccc1` (centres undefined): the molecule was classed as inactive.

`CCCCN(CCCC)SN(C)C(=O)Oc1cccc2c1OC(C)(C)C2`: the molecule was called inactive.

For `Nc1ccc2ccccc2c1`, the molecule was called inactive.

With `O=C(O)C1C(C(=O)O)C2(Cl)C(Cl)=C(Cl)C1(Cl)C2(Cl)Cl` (centres undefined), the outcome was inactive.

Regarding `Cc1cccc(N)c1`, the molecule was classed as inactive.

With `CCCCOCCOP(=O)(OCCOCCCC)OCCOCCCC`, the outcome was inactive.

`CN(C)C(=O)Cl`: the outcome was inactive.

`O=C(O)C(Cl)Cl`: the molecule was classed as inactive.

Turning to `CCOS(=O)(=O)OCC`, the call was inactive.

In the case of `OCC1CO1` (centres undefined), the result was inactive.

On to `CCCCN(CCCC)N=O`, for which the call was inactive.

`CSC(C)(C)C=NO`: the result was inactive.

With `CCCCCCCc1ccc(O)cc1`, the result was inactive.

For the molecule `CCN(CC)c1ccccc1`, the molecule was called inactive.

For `Nc1cc2c3c(c1)C(c1ccccc1)=N[C@@H](NC(=O)c1cccnc1)C(=O)N3CC2`, the molecule was classed as inactive.

As to `O=C(O)CF`, the result was inactive.

Consider `Nc1ccc(Cl)cc1`, for which the molecule was called inactive.

For `CC(Cl)(Cl)C(=O)O`, the molecule was called inactive.

As to `CCOP(=S)(OCC)SCS(=O)(=O)CC`, the molecule was classed as inactive.

With `CCOC(=O)c1ccccc1C(=O)OCC`, the molecule was called inactive.

For the molecule `CCC1(c2ccccc2)C(=O)N=C(O)NC1=O` (centres undefined), the call was inactive.

`O=C(CBr)OCc1ccccc1`: the outcome was inactive.

Consider `Cc1ccc(O)cc1C`, for which the molecule was classed as inactive.

Consider `c1ccc(OP(Oc2ccccc2)Oc2ccccc2)cc1`, for which the result was inactive.

`O=[N+]([O-])c1ccccc1`: the call was inactive.

For the molecule `CCCCc1ccc(O)cc1`, the result was inactive.

As for `COCCOCCO`, the outcome was inactive.

Take `[N-]=[N+]=[N-]`: the molecule was called inactive.

Take `ClC(Cl)c1ccccc1`: the molecule was classed as inactive.

On to `Nc1ccc(Sc2ccc(N)cc2)cc1`, for which the call was inactive.

For `CCCN(CCC)c1c([N+](=O)[O-])cc(C(C)C)cc1[N+](=O)[O-]`, the result was inactive.

Regarding `CC1=C(C(=O)Nc2ccccc2)S(=O)(=O)CCO1`, the molecule was classed as inactive.

For the molecule `CC(Cc1ccc(OCC(=O)O)cc1)NCC(O)c1csc(C(F)(F)F)n1` (centres undefined), the call was inactive.

On to `NNC(N)=S`, for which the outcome was inactive.

Consider `c1cc2c3c(cccc3c1)CC2`, for which the result was inactive.

In the case of `c1ccc2c(c1)Nc1ccccc1S2`, the result was inactive.

As for `Cc1ccc([N+](=O)[O-])cc1C`, the outcome was inactive.

On to `CC(C)(C)c1ccc(O)cc1`, for which the molecule was classed as inactive.

Another assay has as its target Hypoxia-inducible factor 1-alpha (Homo sapiens) (UniProt Q16665). As to the kind of experiment: ATG_HIF1a_CIS: Attagene CIS-FACTORIAL HepG2 Assay for human Hypoxia Inducible Factor 1 (HIF1A) (AID 2282951). As to conditions: HepG2 Attagene cis-factorial HIF1a reporter transcription; actives raise or lower the signal. In short, it runs like this: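 In this multiplexed cell assay, HepG2 cells bearing transfected cis reporters are dosed for 24 h and reporter mRNA is read by RT-PCR plus capillary electrophoresis; signal increases and decreases are both scored against DMSO.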
As to `ClC(Cl)(Cl)c1ccccc1`, the molecule was classed as inactive.

For `CCOP(=S)(Oc1ccc([N+](=O)[O-])cc1)c1ccccc1` (centres undefined), the call was inactive.

On to `CCCCN(CCCC)SN(C)C(=O)Oc1cccc2c1OC(C)(C)C2`, for which the outcome was inactive.

Consider `Nc1ccc2ccccc2c1`, for which the molecule was called inactive.

On to `Cc1cccc(N)c1`, for which the molecule was classed as inactive.

`CCCCOCCOP(=O)(OCCOCCCC)OCCOCCCC`: the molecule was classed as inactive.

On to `CN(C)C(=O)Cl`, for which the molecule was classed as inactive.

Consider `O=C(O)C(Cl)Cl`, for which the call was inactive.

In the case of `CCOS(=O)(=O)OCC`, the result was inactive.

For `OCC1CO1` (centres undefined), the outcome was inactive.

With `CCCCN(CCCC)N=O`, the result was inactive.

`CSC(C)(C)C=NO`: the molecule was classed as inactive.

In the case of `CCCCCCCc1ccc(O)cc1`, the call was inactive.

With `CCN(CC)c1ccccc1`, the molecule was classed as inactive.

Consider `Nc1cc2c3c(c1)C(c1ccccc1)=N[C@@H](NC(=O)c1cccnc1)C(=O)N3CC2`, for which the call was inactive.

For `O=C(O)CF`, the result was inactive.

Turning to `Nc1ccc(Cl)cc1`, the molecule was called inactive.

Turning to `CC(Cl)(Cl)C(=O)O`, the molecule was classed as inactive.

Regarding `CCOP(=S)(OCC)SCS(=O)(=O)CC`, the molecule was called inactive.

As for `CCOC(=O)c1ccccc1C(=O)OCC`, the outcome was inactive.

As for `CCC1(c2ccccc2)C(=O)N=C(O)NC1=O` (centres undefined), the molecule was called inactive.

Turning to `O=C(CBr)OCc1ccccc1`, the result was inactive.

Consider `Cc1ccc(O)cc1C`, for which the molecule was classed as inactive.

With `c1ccc(OP(Oc2ccccc2)Oc2ccccc2)cc1`, the call was inactive.

Regarding `O=[N+]([O-])c1ccccc1`, the result was inactive.

With `CCCCc1ccc(O)cc1`, the AC50 is 164 µM (active).

`COCCOCCO`: the molecule was called inactive.

In the case of `[N-]=[N+]=[N-]`, the result was inactive.

In the case of `ClC(Cl)c1ccccc1`, the molecule was classed as inactive.

Turning to `Nc1ccc(Sc2ccc(N)cc2)cc1`, the AC50 was 45.3 µM (active).

For `CCCN(CCC)c1c([N+](=O)[O-])cc(C(C)C)cc1[N+](=O)[O-]`, the result was inactive.

Turning to `CC1=C(C(=O)Nc2ccccc2)S(=O)(=O)CCO1`, the AC50 was 27.2 µM (active).

For `CC(Cc1ccc(OCC(=O)O)cc1)NCC(O)c1csc(C(F)(F)F)n1` (centres undefined), the molecule was classed as inactive.

On to `NNC(N)=S`, for which the molecule was classed as inactive.

As for `c1cc2c3c(cccc3c1)CC2`, the result was inactive.

As to `c1ccc2c(c1)Nc1ccccc1S2`, the molecule was classed as inactive.

`Cc1ccc([N+](=O)[O-])cc1C`: the call was inactive.

As for `CC(C)(C)c1ccc(O)cc1`, the AC50 is 76.7 µM (active).

For the next assay, the target named is Hepatocyte nuclear factor 6 (Homo sapiens) (UniProt Q9UBC0). As to the kind of experiment: ATG_HNF6_CIS: Attagene CIS-FACTORIAL HepG2 Assay for human Hepatocyte Nuclear Factor 6 (HNF6) (AID 2282952). The note with it: HepG2 Attagene cis-factorial HNF6 reporter transcription; actives raise or lower the signal. In short, it runs like this:
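Reporter mRNA induction or loss in HepG2 after 24 h exposure; transient cis-MRTU transfection; fragments quantified by capillary electrophoresis; bidirectional analysis, DMSO as negative control.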
For the molecule `ClC(Cl)(Cl)c1ccccc1`, the result was inactive.

With `CCOP(=S)(Oc1ccc([N+](=O)[O-])cc1)c1ccccc1` (centres undefined), the call was inactive.

Turning to `CCCCN(CCCC)SN(C)C(=O)Oc1cccc2c1OC(C)(C)C2`, the result was inactive.

As for `Nc1ccc2ccccc2c1`, the outcome was inactive.

Take `O=C(O)C1C(C(=O)O)C2(Cl)C(Cl)=C(Cl)C1(Cl)C2(Cl)Cl` (centres undefined): the result was inactive.

Turning to `Cc1cccc(N)c1`, the outcome was inactive.

Take `CCCCOCCOP(=O)(OCCOCCCC)OCCOCCCC`: the molecule was called inactive.

Take `CN(C)C(=O)Cl`: the molecule was classed as inactive.

As to `O=C(O)C(Cl)Cl`, the outcome was inactive.

Turning to `CCOS(=O)(=O)OCC`, the call was inactive.

As for `OCC1CO1` (centres undefined), the molecule was classed as inactive.

As to `CCCCN(CCCC)N=O`, the molecule was classed as inactive.

For `CSC(C)(C)C=NO`, the result was inactive.

Regarding `CCCCCCCc1ccc(O)cc1`, the molecule was called inactive.

With `CCN(CC)c1ccccc1`, the call was inactive.

Turning to `Nc1cc2c3c(c1)C(c1ccccc1)=N[C@@H](NC(=O)c1cccnc1)C(=O)N3CC2`, the result was inactive.

Consider `O=C(O)CF`, for which the molecule was classed as inactive.

Take `Nc1ccc(Cl)cc1`: the molecule was called inactive.

For the molecule `CC(Cl)(Cl)C(=O)O`, the result was inactive.

Consider `CCOP(=S)(OCC)SCS(=O)(=O)CC`, for which the molecule was classed as inactive.

As for `CCOC(=O)c1ccccc1C(=O)OCC`, the call was inactive.

On to `CCC1(c2ccccc2)C(=O)N=C(O)NC1=O` (centres undefined), for which the outcome was inactive.

As for `O=C(CBr)OCc1ccccc1`, the molecule was called inactive.

With `c1ccc(OP(Oc2ccccc2)Oc2ccccc2)cc1`, the molecule was classed as inactive.

Consider `O=[N+]([O-])c1ccccc1`, for which the molecule was called inactive.

For `CCCCc1ccc(O)cc1`, the outcome was inactive.

`COCCOCCO`: the molecule was called inactive.

Regarding `[N-]=[N+]=[N-]`, the molecule was classed as inactive.

Consider `ClC(Cl)c1ccccc1`, for which the call was inactive.

As to `Nc1ccc(Sc2ccc(N)cc2)cc1`, the molecule was called inactive.

Take `CCCN(CCC)c1c([N+](=O)[O-])cc(C(C)C)cc1[N+](=O)[O-]`: the outcome was inactive.

Consider `CC1=C(C(=O)Nc2ccccc2)S(=O)(=O)CCO1`, for which the AC50 is 45.4 µM (active).

Turning to `CC(Cc1ccc(OCC(=O)O)cc1)NCC(O)c1csc(C(F)(F)F)n1` (centres undefined), the molecule was called inactive.

Consider `NNC(N)=S`, for which the molecule was classed as inactive.

Take `c1cc2c3c(cccc3c1)CC2`: the molecule was called inactive.

Consider `c1ccc2c(c1)Nc1ccccc1S2`, for which the molecule was classed as inactive.

As to `Cc1ccc([N+](=O)[O-])cc1C`, the outcome was inactive.
